A selection: hits, their analogues and other compounds. The true share with any hit is near 18%.
PLK1 PBD block – qHTS for Inhibitors of PLK1-PDB (polo-like kinase 1 - polo-box domain): Primary Screen; Potency, µM, actives largely listed as inhibitors; Plk1 PBD binding of FITC phosphopeptide, fluorescence polarization; Serine/threonine-protein kinase PLK1 (Homo sapiens), P53350; AID 720504, 2013; actives 2.8% (n = 360,000); also: series mostly up to about 57 µM; nearly all actives have a fitted effect of over 65% in size
Target sequence (P53350 whole entry, looked up, the tested form may be a part): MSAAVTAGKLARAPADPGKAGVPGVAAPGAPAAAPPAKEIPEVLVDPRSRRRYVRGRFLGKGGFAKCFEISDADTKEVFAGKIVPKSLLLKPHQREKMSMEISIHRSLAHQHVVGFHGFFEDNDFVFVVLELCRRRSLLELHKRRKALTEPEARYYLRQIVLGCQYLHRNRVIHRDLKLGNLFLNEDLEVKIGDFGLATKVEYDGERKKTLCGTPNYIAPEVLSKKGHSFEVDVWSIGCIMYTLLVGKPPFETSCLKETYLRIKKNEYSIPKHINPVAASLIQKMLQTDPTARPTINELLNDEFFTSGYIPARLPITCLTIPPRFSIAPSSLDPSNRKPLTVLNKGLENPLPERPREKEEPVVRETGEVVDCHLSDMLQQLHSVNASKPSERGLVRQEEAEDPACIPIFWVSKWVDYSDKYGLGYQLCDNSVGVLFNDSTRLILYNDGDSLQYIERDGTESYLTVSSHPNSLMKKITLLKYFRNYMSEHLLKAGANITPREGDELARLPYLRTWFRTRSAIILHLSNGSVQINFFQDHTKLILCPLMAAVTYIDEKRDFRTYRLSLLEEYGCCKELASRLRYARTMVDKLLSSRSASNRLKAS
DT40 TDP1 CPT – qHTS for Inhibitors of human tyrosyl-DNA phosphodiesterase 1 (TDP1): qHTS in cells in presence of CPT. chicken DT40 Tdp1-/-;hTDP1 cells + 20 nM CPT, ATP luminescence, 48 h. actives 12% (n = 420,000). Potency, µM (top dose mostly 46.2 µM), hits mostly inhibitors. AID 686979, 2013; also: nearly all actives have a fitted effect of over 55% in size
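Chicken DT40 Tdp1-/- cells complemented with human TDP1, 400 cells/well, exposed to compounds plus 20 nM camptothecin for at least 48 h at 37 C; viability read as ATP content by CellTiter-Glo luminescence.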
KAT2A inh – qHTS Assay for Inhibitors of GCN5L2. Histone acetyltransferase KAT2A (Homo sapiens), Q92830. GCN5L2 HAT assay, ThioGlo1 CoA-SH fluorescence. Potency, µM (series often up to 58.9 µM), actives largely listed as inhibitors. actives 0.21% (n = 390,000). AID 504327, 2011
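Enzyme at 20nM final was mixed with library compounds for 15 min at room temperature. Peptide H3(1-25) at 75uM, acetyl-CoA at 70uM and ThioGlo1 at 50uM were then added. Plates were read immediately and after 20 min (Ex340nm/Em540nm).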
TDP1 block – qHTS Assay for Inhibitors of Tyrosyl-DNA Phosphodiesterase (TDP1). recombinant TDP1, AlphaScreen DNA substrate cleavage. Potency, µM (top dose mostly 130 µM), most hits filed as inhibitors. actives 0.28% (n = 350,000); also: nearly all actives have a fitted effect of over 40% in size
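E. coli-derived human Tdp1, 1 nM final. Cpd preinc 15 min RT; substrate 15 nM final, 5 min RT; AS bead mix 10 ug/ml final, 10 min RT. Signal loss = tyrosine-FITC cleavage. No-enzyme wells = max signal.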
TDP1 cell noCPT – qHTS for Inhibitors of human tyrosyl-DNA phosphodiesterase 1 (TDP1): qHTS in cells in absence of CPT | DT40 Tdp1-/- hTDP1 cells, no CPT, ATP luminescence, 48 h | actives 15% (n = 420,000) | Potency, µM (doses to about 46.2 µM), actives largely listed as inhibitors; also: nearly all actives have a fitted effect of over 55% in size
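DT40 Tdp1-/-;hTDP1 cells, no CPT (DMSO vehicle only), 400 cells/well; compounds pin-transferred; ≥48 hr, 37 °C; CellTiter-Glo 30 min RT dark, luminescence read.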
VDR inh – Inhibitors of the vitamin D receptor (VDR): qHTS; Vitamin D3 receptor (Homo sapiens), P11473; Potency, µM, usual class: inhibitors; actives 0.93% (n = 400,000); VDR-SRC2-3 peptide fluorescence polarization, 2 h
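Reagent solutions, kept cold and dark, are dispensed first; compounds are then pinned in at 23 nl, plates briefly spun, and incubated 2 h at ambient temperature. Inhibition of VDR–SRC2-3 peptide binding is read by fluorescence polarization.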
Numbers stand for hits; i = inactive; ? = inconclusive; nt = no result given; [ ] = remark or other dose. Calls follow the shape of the dose curve; as a rule, active = well fitted curve in the direction sought with a large enough effect; inconclusive = small, poorly fitted or top-dose-only effect, or another doubt; inactive = no such curve, though single readings can be large; an effect the other way counts as inactive or inconclusive.

SMILES	PLK1 PBD block	DT40 TDP1 CPT	KAT2A inh	TDP1 block	TDP1 cell noCPT	VDR inh
CC#CC[N+](C)(C)CCCCCCCC	i	12µM	i	nt	9.2µM	i
O=C(NCc1ccccc1)C1=C[C@H](c2ccc(Br)cc2)C[C@H](OCc2ccc(CO)cc2)O1	i	?	i	i	?	i
COc1ccc(Nc2nc(C)cc(C)c2C(N)=O)cc1	i	i	i	i	?	i
C=CCNc1nc(NCCOC)c2sc(-c3ccccc3)cc2n1	i	?	nt	nt	13µM	nt
CCc1nnc(SC(CC)C(=O)NCCOC)c2cc3occc3n12 (configuration not stated)	nt	?	i	i	?	i
O=C(O)c1ccccc1Nc1ccc([N+](=O)[O-])c2nonc12	i	i	i	nt	?	i
CCN(CC)CCC=C(c1cccs1)c1cccs1	?	?	nt	nt	23.1µM	i
Cc1ccc(NC(=O)/C=C/c2ccco2)nc1	i	0.013µM	i	nt	0.0058µM	i
O=C(CSc1ncnc2c1cnn2-c1ccc(F)cc1)NC1CCCC1	i	18.4µM	i	i	20.6µM	i
O=C(Nc1cccc(-c2nc3ccccc3o2)c1)c1cc([N+](=O)[O-])ccc1N1CCOCC1	nt	?	i	i	8.2µM	i
O=C(Nc1ccccc1F)c1ccc(-n2cncn2)nc1	i	i	i	i	i	i
Cn1c(C(=O)NCc2ccccc2F)cc2cc(S(=O)(=O)N3CCCCC3)ccc21	nt	?	i	i	?	i
CCOCCc1nnc(NC(=O)C(=O)c2cc(C)n(-c3cccc(C)c3)c2C)s1	nt	i	i	i	?	i
COC(=O)/C=C\c1cc(O)ccc1O	nt	0.596µM	?	i	0.596µM	?
Cc1ccc(C)c(NC(=O)Cn2c(=O)oc3cc(S(=O)(=O)NCc4ccccc4)ccc32)c1	nt	13µM	i	i	8.2µM	i
CCc1cccc(-n2c(=O)c3cccnc3n2CC(=O)Nc2c(C)cc(C)cc2C)c1	nt	?	i	i	23µM	i
Cc1ccc(NC(=O)CSc2nc3ccccc3c(=O)n2CCC(=O)NC2CCCCC2)cc1C	nt	i	i	i	i	i
Cc1cc(/C=c2\sc3nc4ccccc4n3c2=O)c(C)n1-c1ccc(C(=O)O)cc1	21µM	13µM	i	nt	13µM	i
CN[C@H]1C[C@H]2c3cc(-c4ccccc4)ccc3CCN2C(=O)[C@H]1[C@H](C)O	i	?	nt	nt	?	nt
O=C(O)COc1ccc2c(-c3ccccc3)cc(=O)oc2c1	i	i	i	i	i	i
Cc1ccc2c(c1)c1ncnc(N3CCN(c4ccccc4)CC3)c1n2C	i	21µM	i	i	?	i
COc1ccccc1Nc1c2c(nc3ccc(NC(=O)c4cccc(F)c4)cc13)CCCC2	nt	5.8µM	i	i	2.6µM	i
C=C1CCC(OC(C)=O)C2(C)CCC3C(C)C(=O)OC3C12O (configuration not stated)	i	i	i	nt	i	i
CCCCC1=CC2=CC(=O)C(C)(OC(=O)CC)C(=O)C2=CN1Cc1ccccc1 (configuration not stated)	i	13µM	i	i[12.3 µM]	18µM	i
CCCOc1ccc(CSc2nc3ccccc3[nH]2)cc1	i	8.2µM	i	i	8.2µM	i
SMILES	PLK1 PBD block	DT40 TDP1 CPT	KAT2A inh	TDP1 block	TDP1 cell noCPT	VDR inh
CC(NC(=S)Nc1cccc(C(F)(F)F)c1)C(C)(C)C (configuration not stated)	i	?	i	i	16µM	i
O/N=C/c1cc(Cl)ccc1OCc1ccccc1Cl	i	i	i	i	?	i
Nc1cccc2c(=O)c3ccccc3[nH]c12	i	13µM	i	?	8.2µM	i
CCC(C)NS(=O)(=O)c1ccc(NC(=O)C2CCN(C(=O)c3ccco3)CC2)cc1 (configuration not stated)	i	?	i	i	?	i
CC1=C(C(=O)NCc2cccc(Cl)c2)C2(CCCCCC2)OC1=O	nt	?	i	i	1.8µM	i
C[C@H]1CN([C@@H](C)CO)C(=O)c2cc(Br)cnc2O[C@@H]1CN(C)C(=O)C1CCC1	i	i	nt	nt	?	nt
Cc1ccc(NC(=O)COC(=O)CC2SC(N3CCCC3)=NC2=O)cc1 (configuration not stated)	i	i	i	i	i	i
O=Cc1ccc(-n2nncc2-c2ccc([N+](=O)[O-])cc2)cc1	i	i	i	i	?	i
O=C1C2C3C=CC(C3)C2C(=O)N1/N=C/c1cn(Cc2ccc(F)cc2)c2ccccc12 (configuration not stated)	i	i	i	i	i	i
CCCN1C[C@@H](C)[C@@H](OC)CN(C)C(=O)c2ccc(NC(=O)c3cccc(F)c3)cc2OC[C@H]1C	i	i	nt	nt	i	nt
COc1ccc(OC)c(-c2nn(-c3ccccc3)cc2C(=O)N2CCc3ccccc3C2)c1	i	?	i	i	?	i
NS(=O)(=O)c1ccc(NC(=S)N2CCN(c3cccc(Cl)c3)CC2)cc1	17µM	?	i	i	7.3µM	i
Cn1ccnc1COc1ccc(/C=N/O)cc1	i	i	i	nt	i	i
CC(C)(C)n1nnnc1C(c1cccc(C#N)c1)N1CCN2CCCC2C1 (configuration not stated)	i	i	i	i	i	i
CCOC(=O)c1c(-c2cccs2)csc1NC(=O)CNCCN1CCOCC1	nt	nt	i	i	nt	nt
Cc1ccccc1C(NC(=O)C1CCN(Cc2ccc(Oc3ccccc3)cc2)CC1)c1ccsc1 (configuration not stated)	i	18.4µM	nt	nt	18.4µM	nt
CCCC(=O)N1c2ccccc2C(N(C(C)=O)c2ccccc2)CC1C (configuration not stated)	i	23µM	i	i	?	i
COc1cc(C(=O)Nc2ccc3nc(SCc4ccccc4)sc3c2)cc(OC)c1OC	nt	13µM	i	i	15µM	i
COC(=O)C1CC1[C@H](NC(=O)c1cccnc1)c1ccccc1 (some centres not stated)	nt	nt	nt	i	nt	i
O=C(Cc1sc(-c2ccccc2)nc1-c1ccccc1)Nc1ccc(Cl)cc1	i	?	i	i	?	i

Bioassay records: PubChem BioAssay, National Center for Advancing Translational Sciences (NCATS)
